Compounds with a hit are over-represented: about 12% of the library has one in this group of screens.
TDP1 inh: qHTS Assay for Inhibitors of Tyrosyl-DNA Phosphodiesterase (TDP1); recombinant TDP1, AlphaScreen DNA substrate cleavage; Potency, µM (series often up to 130 µM), actives largely listed as inhibitors; 350,000 compounds, 0.28% hits; also: nearly all actives have a fitted effect of over 40% in size
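Recombinant human Tdp1 (E. coli-expressed, 1 nM final) preincubated with compounds 15 min at room temperature, then 5'-biotin/3'-phosphotyrosine-FITC DNA substrate (15 nM final) added for 5 min. AlphaScreen beads (10 ug/ml final) added 10 min; cleavage lowers signal.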
G9a block: qHTS Assay for Inhibitors of Histone Lysine Methyltransferase G9a | Potency, µM (series often up to 102 µM), hits mostly inhibitors | AID 504332, 2011 | G9a H3K9 monomethylation, AlphaScreen, 2 h | Histone-lysine N-methyltransferase EHMT2 (Homo sapiens), Q96KQ7 | 350,000 compounds, 8.8% hits; also: nearly all actives have a fitted effect of over 75% in size
Target sequence (Q96KQ7 913-1193 limits assumed): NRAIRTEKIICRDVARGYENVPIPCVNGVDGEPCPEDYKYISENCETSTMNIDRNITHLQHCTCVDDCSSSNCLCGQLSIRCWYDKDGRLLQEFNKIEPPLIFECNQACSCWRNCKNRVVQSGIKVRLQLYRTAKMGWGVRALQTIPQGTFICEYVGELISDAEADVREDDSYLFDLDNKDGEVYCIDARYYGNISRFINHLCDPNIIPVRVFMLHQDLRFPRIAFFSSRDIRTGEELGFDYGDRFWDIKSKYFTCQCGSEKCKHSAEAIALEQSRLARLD
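Using a bead-based AlphaScreen, monomethylated H3K9 product from 2 h room-temperature reactions (G9a 20 nM, peptide 500 nM, SAM 20 uM) was detected with 0.5 ug/mL rabbit anti-H3K9me1 antibody.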
JMJD2A Tudor: qHTS Assay for Inhibitors of JMJD2A-Tudor Domain | Lysine-specific demethylase 4A (Homo sapiens), O75164 | AlphaScreen JMJD2A-Tudor / H3K4me3 peptide binding | 390,000 compounds, 4.4% hits | Potency, µM (doses to about 114 µM), most hits filed as inhibitors; also: nearly all actives have a fitted effect of over 50% in size
Sfp PPTase inh: qHTS Assay for Inhibitors of Bacillus subtilis Sfp phosphopantetheinyl transferase (PPTase) | Biochemical Sfp PPTase activity, qHTS | Potency, µM, actives largely listed as inhibitors | 310,000 compounds, 3.5% hits;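 also: the enzyme is Sfp with the accession as filed and its product quenches rhodamine fluorescence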
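After 15 min at room temperature with compound, 15 nM Sfp received 5 uM rhodamine-CoA plus 12.5 uM BHQ-2-ybbR (50 mM Hepes pH 7.6, 10 mM MgCl2). Rate came from the fluorescence difference over 30 min, ex 525/em 598 nm.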
BAZ2B inh: qHTS Assay for Inhibitors of BAZ2B; Bromodomain adjacent to zinc finger domain protein 2B (Homo sapiens), Q9UIF8; AlphaScreen BAZ2B-H3K14Ac peptide displacement; Potency, µM (titrated, usually from 114 µM), actives largely listed as inhibitors; 360,000 compounds, 4.4% hits; AID 504333, 2011; also: nearly all actives have a fitted effect of over 60% in size
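AlphaScreen displacement: compounds (up to 110uM) incubated 30 min at room temperature with a preformed 50 nM BAZ2B/50 nM biotinylated H3K14Ac peptide complex in PBS pH 7.4 with Tween-20. Donor and acceptor beads at 10 ug/mL final added, 20 min light-protected before reading.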
HP1b binding inh: HTS for Inhibitors of HP1-beta Chromodomain Interactions with Methylated Histone Tails; Chromobox protein homolog 1 (Homo sapiens), P83916; 390,000 compounds, 0.56% hits; AlphaScreen HP1-beta / biotin-H3K9me3 peptide binding; Potency, µM (highest dose often 114 µM), actives largely listed as inhibitors; also: nearly all actives have a fitted effect of over 70% in size
Target sequence (P83916 whole entry, looked up): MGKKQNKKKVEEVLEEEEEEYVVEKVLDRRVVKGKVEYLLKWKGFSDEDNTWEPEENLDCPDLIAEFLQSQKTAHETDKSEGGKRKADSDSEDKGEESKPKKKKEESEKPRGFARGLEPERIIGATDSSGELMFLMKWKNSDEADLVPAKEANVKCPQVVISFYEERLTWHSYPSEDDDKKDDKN
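Compound inhibition of the preformed complex between 50 nM HP1-beta and 50 nM biotinylated H3K9me3 peptide was read by AlphaScreen. Buffer was PBS pH 7.4 with 0.01% Tween-20. Incubations ran 30 min at room temperature, with 10 ug/mL donor/acceptor beads.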
Of the large screens only hits and unclear results are named; the others gave an inactive call. Calls follow the shape of the dose curve; as a rule, active = well fitted curve in the direction sought with a large enough effect; inconclusive = small, poorly fitted or top-dose-only effect, or another doubt; inactive = no such curve, though single readings can be large; an effect the other way counts as inactive or inconclusive.

Cc1cc(=O)oc2ccc(OCC(=O)NCc3ccco3)cc12	none
Cc1ccc(Cc2cn3cc(-c4ccc(F)cc4)nc3s2)cc1	none (no result: Sfp PPTase inh)
CC(NC(=O)c1ccc(S(=O)(=O)N(C)C)cc1)c1ccc(-n2ccnc2)cc1 (stereo unspecified)	none
Cc1cc[n+](-c2[nH]c(=O)sc2/C=N/N=C(\[O-])c2ccncc2)cc1C	Sfp PPTase inh inconclusive, BAZ2B inh inconclusive
NC(=O)C1CCN(c2nc(-c3cccs3)cs2)CC1	BAZ2B inh inconclusive (no result: Sfp PPTase inh)
CCC(C(=O)NCCc1cc(OC)ccc1OC)n1nc(C)c2c(C)n(-c3ccccc3)nc2c1=O (stereo unspecified)	none (no result: Sfp PPTase inh)
CCC(=S)/C=C1\Sc2ccc3ccccc3c2N1CCCS(=O)(=O)O	G9a block inconclusive, Sfp PPTase inh 35µM, BAZ2B inh inconclusive (no result: TDP1 inh, JMJD2A Tudor, HP1b binding inh)
CN1C(=CC=C2C=C(I)C(=O)C(I)=C2)C(C)(C)c2ccccc21	JMJD2A Tudor inconclusive, Sfp PPTase inh 89µM, BAZ2B inh inconclusive, HP1b binding inh inconclusive (no result: G9a block)
CCCCOC(=O)/C=C\C(=O)NC(N)=O	G9a block 45µM
Cc1ccc(OCCCNC2CCCC2)cc1	G9a block 13µM, JMJD2A Tudor 22µM, BAZ2B inh inconclusive
COc1cccc(N2CCN(c3cnc4ccccc4n3)CC2)c1	Sfp PPTase inh 79.4µM
CCC1=C2CC[C@H]3C(=O)N(c4ccccc4)C(=O)[C@H]3[C@H]2[C@@]2(C)C(=O)N(CC(=O)OC)C(=O)N2C1=O	none (no result: G9a block, JMJD2A Tudor, BAZ2B inh, HP1b binding inh)
COc1nc(=O)n(C2CCCO2)cc1C (stereo unspecified)	none (no result: TDP1 inh, G9a block, Sfp PPTase inh, BAZ2B inh)
COc1cc(C2c3c([nH]c(=O)[nH]c3=O)Nc3ccc4ccccc4c32)cc(OC)c1OC (stereo unspecified)	G9a block inconclusive, JMJD2A Tudor inconclusive, Sfp PPTase inh 56µM, BAZ2B inh 56µM, HP1b binding inh 71µM (no result: TDP1 inh)
NCCn1c(-c2ccccc2)cc(C(=O)O)c1-c1ccccc1F	G9a block 50.1µM, BAZ2B inh inconclusive
Cc1ccc(C(C)C)c(OCC(=O)NCC2(N3CCOCC3)CCCCC2)c1	none (no result: Sfp PPTase inh)
N#C/C(=C/c1cn(-c2ccccc2)nc1-c1cccc(OCc2ccccc2)c1)C(=O)NCCCn1ccnc1	JMJD2A Tudor 40µM, BAZ2B inh 10µM, HP1b binding inh inconclusive
COc1cc(C(=S)N2CCOCC2)cc(OC)c1OC(=O)c1ccc(C)cc1	JMJD2A Tudor inconclusive
O=C1/C(=C/c2ccc(F)cc2)CCC1C1CCCC1 (stereo unspecified)	none
O=C(NCCNCc1cccs1)c1ccccc1F	G9a block 6.3µM, JMJD2A Tudor 3.5µM, BAZ2B inh 50µM, HP1b binding inh inconclusive
CCCCC(=O)N/N=C/c1ccc(-c2ccc([N+](=O)[O-])cc2)o1	none
Cc1cccc(C)c1NC(=S)NCCc1ccc(O)c(O)c1	G9a block 25.1µM, Sfp PPTase inh 50.1µM
CN(/N=C\c1ccc(O)c(O)c1)c1nc(-c2ccccc2)cc(-c2ccccc2)n1	G9a block 40µM, JMJD2A Tudor inconclusive, Sfp PPTase inh inconclusive, BAZ2B inh 40µM, HP1b binding inh inconclusive
Cc1c(Cl)cccc1NC(=S)NNc1ncc(C(F)(F)F)cc1Cl	G9a block 70.8µM
CCCCNC(=O)COc1ccccc1[N+](=O)[O-]	none
CC1CN(C(=O)COC(=O)CSc2ccc([N+](=O)[O-])cc2)CC(C)O1 (stereo unspecified)	G9a block inconclusive (no result: Sfp PPTase inh)
CCSc1nc2ccc(N3C(=O)C4C5C=CC(C5)C4C3=O)cc2s1 (stereo unspecified)	G9a block 11µM
COc1ccc(CCn2c(NN=C(C)C)nc3c2c(=O)[nH]c(=O)n3C)cc1	Sfp PPTase inh 56µM, BAZ2B inh inconclusive (no result: TDP1 inh)

High-throughput results (PubChem BioAssay)
